Laboratory results reported in PubChem BioAssay (NCATS).
Results filed as inconclusive are left out. Where a call stands in place of a potency, no number is given. Unmarked numbers belong to inactive results. Active and inactive are the calls of the source. Calls come from the whole dose curve; tested in HEK293 reporter line. Residues, ends and D or L forms follow the SMILES beside them.

Assay: qHTS for Inhibitors of the Functional Ribonucleoprotein Complex (vRNP) of Lassa (LASV) Arenavirus: LASV Primary Screen - GLuc reporter signal (AID 1347082); note: nearly all actives have a fitted effect of over 60% in size
Conditions: LASV minigenome vRNP, Gaussia luciferase reporter; series mostly up to 57.5 µM

SMILES	Potency	activity change, negative = inhibition
CC1(C)OC[C@@H]2O[C@@]3(C(=O)O)OC(C)(C)O[C@H]3[C@@H]2O1	inactive	–
CC(CN(C)C)C(C)(O)Cc1ccc(Cl)cc1 (centres undefined)	inactive	–
CCOc1ccc(NC(=O)CC(C)O)cc1 (centres undefined)	inactive	–
CCS(=O)(=O)c1ccc(OC)c(C(=O)OC)c1	inactive	–
CC(C)C[C@H](NC(=O)CNC(=O)[C@H](Cc1ccc(O)cc1)NC(=O)[C@H](CO)NC(=O)[C@H](Cc1c[nH]c2ccccc12)NC(=O)[C@H](Cc1cnc[nH]1)NC(=O)[C@@H]1CCC(=O)N1)C(=O)N[C@@H](CCCN=C(N)N)C(=O)N1CCC[C@H]1C(=O)NCC(N)=O (stereo in doubt)	inactive	–
COC(=O)[C@H](Cc1ccccc1)NC(=O)[C@@H](N)CC(=O)O (H-Asp-Phe-OMe)	inactive	–
CN1CCN(C(=O)C2CCCCC2)CC1	inactive	–
Cc1ccc(C(C)C)cc2c(C)ccc1-2	inactive	–
CC(=O)NCc1c(I)c(NC(C)=O)c(I)c(C(=O)O)c1I	inactive	–
C[C@@H](CN1CC(=O)NC(=O)C1)N1CC(=O)NC(=O)C1	inactive	–
O=C(O)Cc1cccc(-c2cc(CCCCCCc3ccc(O[C@H]4O[C@H](CO)[C@@H](O)[C@H](O)[C@@H]4O)c(-c4cccc(CC(=O)O)c4)c3)ccc2O[C@H]2O[C@H](CO)[C@@H](O)[C@H](O)[C@@H]2O)c1	–	1.7% [at 0.757 µM]
Cn1cc(S(C)=O)c(=O)c2ccc(F)cc21 (centres undefined)	inactive	–
CCCCCCCCCCCCOCCO	inactive	–
NC(CO)(CO)CO	inactive	–
Nc1ncnc(Nc2ccccc2)n1	inactive	–
CC(C)(C)NCC(O)COc1ccc(NC(=O)NC2CCCCC2)cc1 (centres undefined)	inactive	–
CCCCC(CC)COC(=O)c1ccccc1O (centres undefined)	inactive	–
C[C@H](CS)C(=O)N1CCC[C@H]1C(=O)O	inactive	–
COc1ccc(C(=O)c2ccccc2O)c(O)c1	inactive	–
Cc1noc(NS(=O)(=O)c2ccc(N)cc2)c1C	inactive	–

SMILES	Potency	activity change, negative = inhibition
O=C(O)[C@@H]1[C@H]2C[C@H]3c4[nH]c5ccccc5c4CCN3C[C@@H]2CC[C@@H]1O	inactive	–
CC(=O)N(c1onc(C)c1C)S(=O)(=O)c1ccc(N)cc1	inactive	–
CNCc1ccccc1	inactive	–
CCC1(C)CC(=O)NC1=O (centres undefined)	inactive	–
CCCCCCn1c(=O)c2c(ncn2C)n(C)c1=O	inactive	–
CNC(=O)c1c(I)c(NC(C)=O)c(I)c(C(=O)O)c1I	inactive	–
Cc1cc2c(cc1CC(=O)c1sccc1S(=O)(=O)Nc1onc(C)c1Cl)OCO2	inactive	–
CC(=O)OCC(=O)[C@@]1(O)[C@H](C)C[C@H]2[C@@H]3CCC4=CC(=O)C=C[C@]4(C)[C@@]3(F)[C@@H](O)C[C@@]21C	inactive	–
CC(C)(C)NC[C@H](O)COc1cccc2c1CCCC2=O	inactive	–
NCCS(=O)(=O)O	inactive	–
CS(=O)(=O)c1ccc([C@@H](O)[C@@H](CO)NC(=O)C(Cl)Cl)cc1	inactive	–
OC[C@H]1O[C@H](O[C@]2(CCl)O[C@H](CCl)[C@@H](O)[C@@H]2O)[C@H](O)[C@@H](O)[C@H]1Cl	inactive	–
C/C(=C(\CCO)SS/C(CCO)=C(\C)N(C=O)Cc1cnc(C)nc1N)N(C=O)Cc1cnc(C)nc1N	inactive	–
CCN(Cc1ccncc1)C(=O)C(CO)c1ccccc1 (centres undefined)	inactive	–
Cc1ccccc1C(=O)N1CC/C(=N\OS(=O)(=O)O)c2ccc(Cl)cc21	inactive	–
CSCC[C@H](NC(=O)[C@H](Cc1c[nH]c2ccccc12)NC(=O)CCNC(=O)OC(C)(C)C)C(=O)N[C@@H](CC(=O)O)C(=O)N[C@@H](Cc1ccccc1)C(N)=O	inactive	–
CCCCC(CC)CNC(=O)CC(C)OC(=O)CCC(=O)O (centres undefined)	inactive	–
Oc1cccc(O)c1	inactive	–
CO/N=C(/C(=O)N[C@@H]1C(=O)N2C(C(=O)[O-])=C(C[n+]3ccn4ncccc43)CS[C@H]12)c1nsc(N)n1	inactive	–
